“And” between values parts separate entries of the source, which are not always exact repeats. Equal values may be shown once. About 22,000 (6.9%) of roughly 320,000 compounds were called active. Another 27% or so got no clear call; they are omitted. The entries come from a sample that favours actives as a whole. A call without a number means that no potency is given here. A number with no mark means an inactive call. The call rests on the fitted dose curve; in most records, active means well fitted inhibition curve with a large enough effect; inconclusive means small, poorly fitted or top-dose-only effect, or another doubt; inactive means no such curve, though single readings can be large or run the other way.
Test: Primary qHTS for delayed death inhibitors of the malarial parasite plastid, 96 hour incubation
Settings: P. falciparum luciferase reporter growth; series mostly up to 28.7 µM
Text: The goal of this screen is to discover new antimalarial compounds that act by inhibiting the development of the apicoplast in the malarial parasite Plasmodium falciparum. The biochemical processes that make this organelle essential for erythrocytic stage parasites are not well understood. However, antibiotics such as azithromycin and tetracycline, which target the apicoplast translational machinery, have a potent antimalarial effect.
We have developed a cell-based assay that measures parasite growth based on the expression of an integrated copy of a firefly luciferase reporter. To detect small molecules that cause this "delayed death" phenotype, erythrocytes infected with the luciferase-expressing parasites were incubated with compounds for either one or two generations, corresponding to 48 and 96 hours, respectively. Compounds that inhibit parasite growth in the second generation, but not the first, should be enriched in antimalarials that target the apicoplast. Growth inhibition is detected by a decrease in luciferase activity.
Assay Provider: David Fidock and Eric Ekland, Columbia University
Keywords: NIH Roadmap, MLPCN, MLI, MLSMR, qHTS, NCGC, qHTS, malaria, luciferase, viability
Four microliters of infected erythrocytes (2% hematocrit, 0.05% parasitemia final concentration) in culture medium were dispensed and the plates incubated for 96 hours at 37 C in 5% CO2. Two microliters of luciferase detection reagent was added and luminescence was detected by a ViewLux (PerkinElmer) reader.
Potency means the concentration at half of the fitted maximal effect.

Structure (SMILES)	Potency	activity change, negative = inhibition
Cc1noc(C)c1S(=O)(=O)N(CC(=O)NCc1ccc(Cl)cc1)c1ccc2c(c1)OCO2	inactive	
COC(=O)C1CCN(C(=O)c2ccc3oc(Cc4ccc(Cl)cc4)nc3c2)CC1	inactive	
CCc1ccc(OCC(=O)N(Cc2ccccc2)C2CCS(=O)(=O)C2)cc1 (stereo not given)	inactive	
CC1CN(CC(=O)NC(C)c2ccccc2)CC(C)O1 (stereo not given)	inactive	
NC(=O)c1nsc(C(=O)N(CCCN2CCOCC2)C(C(=O)NC2CCCCC2)c2ccc(Cl)cc2)c1N (stereo not given)	inactive	
CS(=O)(=O)c1ccc(Cl)c(NC(=O)COC(=O)c2ncc(Cl)c(Cl)c2Cl)c1	inactive	
CC(C)CN(CC(C)C)C(=O)CN1c2cccc3cccc(c23)S1(=O)=O	inactive	
CSc1nccc(NC(=O)c2ccc(C(C)(C)C)cc2)n1	inactive	
CC1(C)O[C@@H]2[C@H](O1)[C@@H](COS(=O)(=O)O)O[C@H]2n1cnc2c(=O)[nH]cnc21	inactive	
Cc1ccc(C2Nc3cccc4cccc(c34)N2)cc1	inactive	
CC(C)Nc1nnc(SC(C)C(=O)N(C)C2CCCCC2)s1 (stereo not given)	inactive	
CC1(C)CC(=O)C(CC(=O)N2CCC(Cc3ccccc3)CC2)C(=O)C1	inactive	
Cc1ccc(C23CC4CC(CC(C(=O)NCC(=O)O)(C4)C2)C3)cc1	inactive	
Cc1[nH]c2ccccc2c1C(=O)C(C)Sc1nnc(C2CC2)o1 (stereo not given)	4.15 µM (active)	
Cc1cc(C(=O)N/N=C/c2ccccn2)c2ccccc2n1	inactive	
CCCCn1c(N)c(N(CCOC)C(=O)c2oc3ccc(OC)cc3c2C)c(=O)[nH]c1=O	inactive	
Cc1occc(=O)c1OCc1c(Cl)cccc1Cl	inactive	
c1n[nH]c(NCc2ccc3c(c2)OCO3)n1		2.18% [at 5.75 µM]
COc1cc2c(cc1O)[C@H](Cc1ccc(Oc3cc(C[C@@H]4NCCc5cc(OC)c(O)cc54)ccc3O)cc1)NCC2	0.415 µM (active)	
O=C(Cc1cccs1)N/N=C/c1ccc(OCc2ccccc2)cc1	11.7 µM (active)	
COc1cc2ccccc2cc1C(=O)Nc1ccc(N2CCOCC2)cc1	inactive	
O=C(CSCc1ccccc1)Nc1ccccc1	inactive	
CC1(c2ccc3ccccc3c2)NC(=O)N(CC(N)=O)C1=O (stereo not given)	inactive	
C#CCOCCOCCOCCNc1nc(N2CCN(C(=O)[C@H](C(C)C)n3cc(CCO)nn3)CC2)nc(N2CCN(C(=O)[C@H](C(C)C)n3cc(CCO)nn3)CC2)n1	inactive	
O=C1/C(=C/c2ccc3c(c2)OCO3)Oc2cc(OCC(=O)N3CC(O)C[C@H]3C(=O)O)ccc21 (stereo not given in full)	inactive	
CCOc1ccc(C(C)=O)cc1COC(=O)CNC(=O)c1cccs1	inactive	
CCN1C(=O)[C@H]2[C@@H](c3ccc(-c4ccc(F)cc4)cc3)N[C@@](Cc3ccccc3)(C(=O)OC)[C@H]2C1=O	5.86 µM (active)	

Structure (SMILES)	Potency	activity change, negative = inhibition
Cc1ccc(S(=O)(=O)N2CCOCC2)cc1C(=O)Nc1ccccc1N1CCCC1	inactive	
O=C(Nc1c(Cl)cccc1Cl)C1CCC1	10.4 µM (active)	
C#CCOCCOCCOCCNc1nc(N2CCN(C(=O)Cn3cc(CCCCN)nn3)CC2)nc(N2CCN(C(=O)[C@H](CCCCN)n3cc(CCC(=O)O)nn3)CC2)n1	inactive	
CCOc1ccc(S(=O)(=O)N2CCC(C(=O)OCc3ccc(OC)cc3)CC2)cc1	inactive	
CC1(C)CC(N2CCN(C(c3ccccc3)c3ccccc3)CC2)=CC(=[N+]2CCCCC2)C1	0.415 µM (active)	
Cc1ccc(C)c(N2CCN(C(=O)CCCn3c(=O)c4cccn4c4cccnc43)CC2)c1	13.1 µM (active)	
COc1ccccc1Cn1c(CO)nc2ccccc21	inactive	
C#CCOCCOCCOCCNc1nc(N2CCN(C(=O)[C@H](CCC(=O)O)n3cc(C(N)CO)nn3)CC2)nc(N2CCN(C(=O)[C@H](CCCCN)n3cc(C(N)CC(C)C)nn3)CC2)n1 (stereo not given in full)	inactive	
COC(=O)C1[C@H]2SC(C)(C)C(C(=O)OC)N2C(=O)N1Cc1nc2ccccc2s1 (stereo not given in full)	inactive	
CC(C)(C)OC(=O)NC(Cc1ccccc1)C(=O)NC(CSC1CCCCO1)C(=O)NN (stereo not given)	inactive	
O=C(Nc1ccc(S(=O)(=O)Nc2nccs2)cc1)c1cc(=O)[nH]c2ccccc12	inactive	
CCn1c(CC(=O)Nc2ccccc2)nnc1SCC(=O)N1CCOCC1	inactive	
CCCCN(CCCC)CCC(O)c1cc2c(Cl)cc(Cl)cc2c2cc(C(F)(F)F)ccc12 (stereo not given)	2.6 nM (active) and 2.9 nM (active)	
Cc1cccc(C)c1NC(=S)N1CCCCCC1	inactive	
Nc1nnnn1/N=C/c1cc([N+](=O)[O-])ccc1O	inactive	
Cc1c(NC(=O)Nc2cccc([N+](=O)[O-])c2)c(=O)n(-c2ccccc2)n1C	3.7 µM (active)	
Cc1nn(CCCC(=O)NCc2ccccc2Cl)c(=O)c2nccn12	1.04 µM (active)	
O=C(NCc1ccc2c(c1)OCO2)c1ccc2c(c1)C(=O)N(CC1CCCO1)C2=O (stereo not given)	inactive	
Cn1c(O)c(C=NCCN2CCNCC2)c(=O)n(C)c1=O	9.28 µM (active)	
C[C@@]12C(=O)N(c3cccc(Br)c3)C(=O)N1[C@H](c1ccc(Cl)cc1)[C@@H]1C(=O)N(C3CCCCC3)C(=O)[C@@H]12	16.5 µM (active)	
O=C(O)c1ccccc1-c1ccccc1C(=O)NCCc1ccccc1	inactive	
Fc1ccc2c(c1)C(c1cccnc1)=NNC(c1cccs1)=N2	7.38 µM (active)	
COc1ccc(Cc2nnc(SCC(=O)Nc3ccc(C)c(C)c3)o2)cc1OC	inactive	
Cc1nc([N+](=O)[O-])c(NCCCO)n1Cc1ccccc1	inactive	
COc1ccc(-c2cc(C(=O)NCCCN3CCOCC3)no2)cc1	inactive	
O=C(NCc1ccco1)c1cccn2c(=O)c3c4c(sc3nc12)CCCC4	inactive	
C=CCSc1nc2c(c(=O)[nH]c(=O)n2C)n1Cc1ccccc1	inactive	

Structure (SMILES)	Potency	activity change, negative = inhibition
CCN1C(=NCCc2cccnc2)N[C@@H](c2ccccc2)[C@H](C(=O)OC)[C@H]1C	7.38 µM (active)	
Cc1nnc(SCCCn2c(N3CCCCC3)nc3c2c(=O)[nH]c(=O)n3C)s1	2.08 µM (active)	
COC(=O)c1ccc2ccccc2c1OC1OC(CO)C(O)C(O)C1NC(C)=O (stereo not given)	10.4 µM (active)	
Cc1ccc([N+](=O)[O-])cc1S(=O)(=O)N1CCCN(C)CC1	inactive	
CCN(CC)CCCNC(=O)c1c(O)c2cc(F)cc3c2n(c1=O)C(C)CC3 (stereo not given)	inactive	
NC(=O)CCN1CCN(S(=O)(=O)/C=C/c2ccccc2)CC1	inactive	
CCC1CCCCN1C(=O)CSc1nc2c(c(=O)n1C)SC(C)C2 (stereo not given)	1.47 µM (active)	
CSC1=N/C(=C\C=C\c2cccs2)C(=O)S1	5.22 µM (active)	
CN1CCN(c2ccc(NC(=O)c3ccccc3)cc2)CC1	inactive	
O=C(Nc1cccc2ncccc12)c1ccc(-c2ccc(Cl)cc2Cl)o1	inactive	
O=c1ccc2cc(S(=O)(=O)Nc3ccccc3F)ccc2o1	inactive	
Cn1nc(-c2ccccc2)c2cc([N+](=O)[O-])ccc21	9.28 µM (active)	
COc1cc(C(=S)N2CCOCC2)ccc1O	inactive	
CN1CCN(c2ccc(CNS(=O)(=O)c3cccc(F)c3)cc2)CC1	inactive	
O=C(CCc1nc(-c2ccccc2)no1)Nc1cccc(C(=O)NC2CC2)c1	inactive	
Cc1ncoc1C(=O)NCCC(c1ccccc1)c1ccccc1	inactive	
COc1ccc(CCNC(=O)CCc2cn(C)c3ccccc23)c(OC)c1	inactive	
O=C(CCN1C(=O)[C@@H]2Cc3ccccc3CN2C1=O)NCc1ccccc1	inactive	
CC(NS(=O)(=O)c1ccccc1)c1n[nH]c(=S)n1-c1ccccc1 (stereo not given)	inactive	
Cc1ccc2[nH]c(=O)c(-c3nc4c(C)cccn4c3NCc3ccco3)cc2c1		10.9% [at 5.75 µM]
COc1ccc(NC(=O)CC2C(=O)NC3CCCCC3N2C(=O)c2ccc(F)cc2)cc1 (stereo not given)	inactive	
Cc1cccc(NC(=O)Nc2ccc(OCc3ccccc3)cc2)n1	inactive	
COc1ccccc1CN(C)C(=O)C1(c2ccc(Cl)cc2)CC1	9.28 µM (active)	
COc1ccc(CN2CCN(c3ccccc3F)CC2)c(OC)c1	inactive	
COc1ccc(C(=O)C2CCCN(Cc3ccc4nonc4c3)C2)c(C)c1 (stereo not given)	inactive	
COc1ccc(/C=C2\SC(=O)N(CCC(=O)NC3CCS(=O)(=O)C3)C2=O)cc1 (stereo not given)	inactive	
COc1ccccc1/C=C/C(=O)OCC(=O)NC1CCCCCC1	inactive	

Structure (SMILES)	Potency	activity change, negative = inhibition
NS(=O)(=O)c1cccc(NC(=O)CN2CCCc3ccccc32)c1	inactive	
Cc1ccc(S(=O)(=O)N(C)CC(=O)NCCc2c[nH]c3ccccc23)cc1	inactive	
O=C(O)c1cccc(S(=O)(=O)N2CC=C(c3ccccc3)CC2)c1	inactive	
COC(=O)c1cc2c(N)c(C(=O)c3ccc(Cl)cc3)sc2nc1C(OC)OC	inactive	
CC(=O)N1CCN(CC(C)(C)NS(=O)(=O)c2ccc(C)cc2)CC1	inactive	
NC(=O)COc1ccccc1C(=O)NC12CC3CC(CC(C3)C1)C2	inactive	
O=S(=O)(c1ccc2c(c1)OCCO2)N1CCc2ccccc21	inactive	
CCOC(=O)C1=C(N)N(c2ccc(C)cc2)C2=C(C(=O)CCC2)C1c1cccs1 (stereo not given)	3.7 µM (active)	
CCC(=O)c1ccc(OCC(=O)N(CC)CC2COc3ccccc3O2)cc1 (stereo not given)	inactive	
COc1ccccc1N1CCN(C(=O)CSc2ncnc3c2cnn3-c2ccc(C)c(C)c2)CC1	inactive	
O=C1c2ccccc2C(=O)N1c1cccc2ccccc12	inactive	
CCOC(=O)c1cc2n(c1N)-c1ccccc1C2=O	inactive	
O=C1/C(=C/c2ccc(F)cc2)SC(=S)N1CCCC(=O)N1CCCCC1CCO (stereo not given)	6.57 µM (active)	
CCn1c(SCC(=O)NCC2CCCO2)nc2ccccc21 (stereo not given)	inactive	
O=C(CN1CCN(S(=O)(=O)c2ccc(F)cc2)CC1)NC1CC1	inactive	
CS(=O)(=O)N1CCN(CC(=O)NC2CCCC2)CC1	inactive	
CCN(C(=O)c1ccc(Br)cc1)c1ccccc1	inactive	
CC(C(=O)N(C)CC(=O)Nc1ccccc1C(F)(F)F)N1C(=O)c2ccccc2C1=O (stereo not given)	inactive	
Nc1c(C(=O)NCc2ccccc2)sc2nc3c(cc12)C(=O)CCC3	inactive	
COc1ccc(C(=O)NCC(c2ccco2)N2CCc3ccccc32)cc1OC (stereo not given)	inactive	
Cc1ccn2c(=O)nc(SCC(=O)NCc3ccc(F)cc3)nc2c1	inactive	
Cc1cc(=O)n2nc(N3CCCC3C(=O)NCCCN3CC(C)CC(C)C3)sc2n1 (stereo not given)	inactive	
O=C(NCc1ccccc1CN1CCCC1)c1cccc(S(=O)(=O)Nc2ccc(F)cc2)c1	10.4 µM (active)	
Cc1nc(SCC(=O)NC2CCCCC2C)c(C#N)c(C)c1C (stereo not given)	inactive	
